In PubChem BioAssay AID624330 (Southern Research Specialized Biocontainment Screening …, 2012):
In all, about 340,000 compounds went through this assay and about 2,100 (0.62%) were called active.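 Rule for the calls: active = first-screen hits whose inhibition reached a set limit at any dose in the follow-up dose series; inconclusive = inhibition above the set first-screen limit but never retested; inactive = the rest.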 These entries were drawn from the full list. Measured potencies and affinities stand elsewhere.

target: Rac GTPase-activating protein 1 (Homo sapiens) (UniProt Q9H0H5); assay: blockers of MgcRacGAP-driven Rac1 GTP hydrolysis – biochemical, ADP Hunter fluorescence, primary and confirmatory, confirmation (AID 624330); details: MgcRacGAP-stimulated Rac1 GTP hydrolysis, at 30 µM, stronger effect = higher value, GST-tagged Rac1 F28L mutant substrate;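 note: fluorescence reports GDP produced by GAP-driven GTP hydrolysis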
Sequence (Q9H0H5 whole entry, looked up): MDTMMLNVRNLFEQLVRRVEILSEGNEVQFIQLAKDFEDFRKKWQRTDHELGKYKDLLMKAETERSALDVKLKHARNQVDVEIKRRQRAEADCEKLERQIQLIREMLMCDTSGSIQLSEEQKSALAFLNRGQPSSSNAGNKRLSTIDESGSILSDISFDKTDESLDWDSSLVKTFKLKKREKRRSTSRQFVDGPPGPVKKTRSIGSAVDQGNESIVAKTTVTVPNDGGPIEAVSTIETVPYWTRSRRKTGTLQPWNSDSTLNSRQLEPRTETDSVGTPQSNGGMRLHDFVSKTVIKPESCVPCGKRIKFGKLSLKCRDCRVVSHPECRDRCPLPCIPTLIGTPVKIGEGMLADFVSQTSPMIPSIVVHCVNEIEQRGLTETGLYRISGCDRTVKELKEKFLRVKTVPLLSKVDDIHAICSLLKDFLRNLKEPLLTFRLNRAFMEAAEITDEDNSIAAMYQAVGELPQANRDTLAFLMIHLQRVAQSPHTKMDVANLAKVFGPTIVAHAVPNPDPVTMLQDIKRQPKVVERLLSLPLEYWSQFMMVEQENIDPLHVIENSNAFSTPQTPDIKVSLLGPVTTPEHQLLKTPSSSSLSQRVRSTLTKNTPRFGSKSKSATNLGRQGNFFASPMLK

inhibition, inactive:
O=C(Nc1cccc(-c2ccc(N3CCOCC3)nn2)c1)c1ccc(Cl)cc1 3.67%, CCc1c(C)nc(SCC(=O)N2CCN(c3ccccc3)CC2)[nH]c1=O 13%, Cc1ccc(N=Cc2cc(Cc3ccccc3Cl)cc([N+](=O)[O-])c2O)c(O)c1 20.2%, O=[N+]([O-])c1cc(Cc2ccccc2)cc(C=Nc2ccc(N3CCOCC3)cc2)c1O 27.8%, O=C(COC(=O)c1cnccn1)NCCc1ccc(Cl)cc1 8.82%, CCOc1ccc(C(=O)NNC(=O)C2CC(=O)N(c3ccc(C)cc3)C2)cc1 (stereo not drawn) 5.17%, Clc1nccnc1N/N=C/c1ccc(Br)cc1 13.4%, Oc1ccc(/C=N/Nc2ccnc3cc(Cl)ccc23)c(O)c1 17.9%, O=C(O)c1ccc(/C=N/Nc2ncc(Cl)cc2Cl)cc1 2.45%, Fc1ccc(/C=N/Nc2nccnc2Cl)cc1 15.7%, Clc1cnc(N/N=C/c2ccncc2)c(Cl)c1 3.41%, Oc1ccccc1/C=N/Nc1nccnc1Cl 5.4%, CCC(NC(=O)c1ccccc1NC(=O)C(C)(C)C)C(=O)N1CCCC1 (stereo not drawn) 7.5%, CCN(C(=O)CSc1nc2cc(S(=O)(=O)N(CC)CC)ccc2n1CC)C1CCS(=O)(=O)C1 (stereo not drawn) 0.8%, COCCN(C(=O)c1cccc(-n2cnnn2)c1)c1c(N)n(CC(C)C)c(=O)[nH]c1=O 5.99%, CCc1cc(C(=O)N2CCN(S(=O)(=O)c3ccc(Cl)cc3)CC2)sc1C 1.55%, O=C(c1cc(S(=O)(=O)N2CCCCC2)ccc1N1CCOCC1)N1CCN(Cc2ccccc2)CC1 7.61%, NC(=S)NNC(=O)[C@@H]1CCCC[C@@H]1C(=O)O 11.2%, C=CCOc1cccc(/C=N/NC(=O)CN2CCCCC2)c1 8.26%, O=C(C[C@H]1C/C=C\C[C@@H](Cc2ccc(F)cc2)C(=O)OC[C@H]2CCCN2C1=O)N[C@@H](CO)Cc1ccccc1 4.35%, CC(NC(=O)c1cccc(C(F)(F)F)c1)C1CCCO1 (stereo not drawn) 6.29%, COc1ccc(-c2cc(=O)c3c(O)cc(OC4OC(COC5OC(C)C(O)C(O)C5O)C(O)C(O)C4O)cc3o2)cc1O (stereo not drawn) 4.67%, CC1OC(OCC2OC(Oc3c(-c4ccc(O)cc4)oc4cc(O)cc(O)c4c3=O)C(O)C(O)C2O)C(O)C(O)C1O (stereo not drawn) 7.46%, O=c1c2cc(O)c(O)cc2oc2cc(O)c(C3OC(CO)C(O)C(O)C3O)c(O)c12 (stereo not drawn) 23.9%, O=c1cc(-c2ccc(O)cc2)oc2cc(O)c([C@@H]3O[C@H](CO)[C@@H](O)[C@H](O)[C@H]3O)c(O)c12 4.21%, O=c1cc(-c2ccc(O)cc2)oc2c([C@@H]3O[C@H](CO)[C@@H](O)[C@H](O)[C@H]3O)c(O)c([C@@H]3O[C@H](CO)[C@@H](O)[C@H](O)[C@H]3O)c(O)c12 5.95%, O=c1cc(-c2ccc(O)cc2)oc2cc(O)c(C3OC(CO)C(O)C(O)C3O)c(O)c12 (stereo not drawn) 12.2%, CCn1ncc([N+](=O)[O-])c1C(=O)Nc1c(C)nn(Cc2ccc(F)cc2)c1C -5.73%, CN(C)S(=O)(=O)N1CCN(Cc2ccccc2)CC1 -9.47%, COc1cccc(C(=O)NC2(C(F)(F)F)N=C3SCCN3C2=O)c1 (stereo not drawn) 8.58%, COc1ccc(C(=O)N/N=C(/C)c2cccc(NC(=O)c3ccccc3F)c2)cc1 6.03%, Cc1nc2ccccc2c(=O)n1NC(=O)Cc1ccc(Br)cc1 1.21%, C=CCc1c(C)nc(-c2ccccc2)nc1Nc1ccccc1O -2.42%, C=CCc1c(C)nc(-c2ccccc2)nc1N/N=C/c1ccccc1 9.45%, COc1ccc(NC(=O)CN2C(=O)C(C)Oc3ccccc32)c(OC)c1 (stereo not drawn) 9.91%, CC(C)(C)C(=O)NCc1ccc(C(=O)CSc2nnc3n2CCCCC3)s1 9.14%, CCOc1ccc(C(CC(=O)O)NC(=O)c2ccco2)cc1OC (stereo not drawn) 5.75%, Oc1ccc(/C=N/Nc2ccc3ccccc3c2)c(O)c1 9.51%, Oc1ccc(/C=N/Nc2cccc3cccnc23)c(O)c1 0.03%, Cc1cc(N/N=C/c2ccc(O)cc2O)c2ccccc2n1 -8.64%, COc1cccc(/C=N/Nc2cc(Cl)nc(C)n2)c1O -19.7%, Cc1cc(N/N=C/c2ccc(O)cc2O)nc(-c2ccccc2O)n1 9.61%, Oc1cccc(C=NNc2ccccn2)c1 2.05%, Cc1ccc(-c2c(C(=O)NC(C)C)oc(=O)c3ccccc23)cc1 5.65%, CCCCSc1ncnc2c1ncn2C1CCCCO1 (stereo not drawn) 0.67%, CC12CCC(C(=O)Nc3cc(Cl)ccc3Cl)(C(Br)C1=O)C2(C)C (stereo not drawn) 8%, CC(=O)/C(=C/N(C)C)Sc1ccc(C)cc1 -4.58%, COC(=O)[C@@]12CCCN1[C@H](c1ccc(-c3ccccc3)cc1)[C@@H]1C(=O)N(C)C(=O)[C@@H]12 10.8%, O=C(COC(=O)CCS(=O)(=O)c1ccc(Cl)cc1)Nc1ncc(Cl)cc1Cl -0.72%, COc1ccc(/C=C2\SC(=O)N=C2N)cc1OC -3.06%, CCN=C1S/C(=C\c2ccc(OCC)c(OC)c2)C(=O)N1CC 2.65%, CCN=C1S/C(=C\c2cc(OCC)c(O)cc2Br)C(=O)N1CC 14.2%, NC1=NC(=O)S/C1=C\c1ccc(F)cc1 -6.63%, CCOc1ccc(N2C(=O)S/C(=C\c3ccc(O)c(OCC)c3)C2=O)cc1 9.4%, NC1=NC(=O)/C(=C\c2ccc(O)c([N+](=O)[O-])c2)S1 2.32%, CC(C)(C)c1ccc(/C=C2\SC(=O)N=C2N)cc1 2.11%, C=CCOc1ccc(/C=C2\SC(N)=NC2=O)cc1OC 7.81%, C/C=C/c1ccc(OCCN2CCc3ccccc3C2)c(OC)c1 17.9%
